# Measurements as given in PubChem BioAssay AID1835 (Johns Hopkins Ion Channel Center, 2009).
# Out of some 2,400 compounds screened, about 750 (31%) were called active.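 How the source made its calls: active means median signal gain over dofetilide-blocked control wells reaching their mean plus 3 SD, so readout 1 at least 0; inactive means the rest.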 The list shows a part of the results.
# Molecular target: Voltage-gated inwardly rectifying potassium channel KCNH2 (Homo sapiens) (UniProt Q12809)
# Test: modulators restoring hERG flux under dofetilide – cell-based, thallium flux, duplicate retest, dofetilide IC70, confirmation (AID 1835)
# Details: hERG cell line, FluxOR thallium flux, dofetilide-blocked; at 10 µM; stronger effect = higher value
# Chain of Voltage-gated inwardly rectifying potassium channel KCNH2 (Homo sapiens) (Q12809 whole entry, looked up): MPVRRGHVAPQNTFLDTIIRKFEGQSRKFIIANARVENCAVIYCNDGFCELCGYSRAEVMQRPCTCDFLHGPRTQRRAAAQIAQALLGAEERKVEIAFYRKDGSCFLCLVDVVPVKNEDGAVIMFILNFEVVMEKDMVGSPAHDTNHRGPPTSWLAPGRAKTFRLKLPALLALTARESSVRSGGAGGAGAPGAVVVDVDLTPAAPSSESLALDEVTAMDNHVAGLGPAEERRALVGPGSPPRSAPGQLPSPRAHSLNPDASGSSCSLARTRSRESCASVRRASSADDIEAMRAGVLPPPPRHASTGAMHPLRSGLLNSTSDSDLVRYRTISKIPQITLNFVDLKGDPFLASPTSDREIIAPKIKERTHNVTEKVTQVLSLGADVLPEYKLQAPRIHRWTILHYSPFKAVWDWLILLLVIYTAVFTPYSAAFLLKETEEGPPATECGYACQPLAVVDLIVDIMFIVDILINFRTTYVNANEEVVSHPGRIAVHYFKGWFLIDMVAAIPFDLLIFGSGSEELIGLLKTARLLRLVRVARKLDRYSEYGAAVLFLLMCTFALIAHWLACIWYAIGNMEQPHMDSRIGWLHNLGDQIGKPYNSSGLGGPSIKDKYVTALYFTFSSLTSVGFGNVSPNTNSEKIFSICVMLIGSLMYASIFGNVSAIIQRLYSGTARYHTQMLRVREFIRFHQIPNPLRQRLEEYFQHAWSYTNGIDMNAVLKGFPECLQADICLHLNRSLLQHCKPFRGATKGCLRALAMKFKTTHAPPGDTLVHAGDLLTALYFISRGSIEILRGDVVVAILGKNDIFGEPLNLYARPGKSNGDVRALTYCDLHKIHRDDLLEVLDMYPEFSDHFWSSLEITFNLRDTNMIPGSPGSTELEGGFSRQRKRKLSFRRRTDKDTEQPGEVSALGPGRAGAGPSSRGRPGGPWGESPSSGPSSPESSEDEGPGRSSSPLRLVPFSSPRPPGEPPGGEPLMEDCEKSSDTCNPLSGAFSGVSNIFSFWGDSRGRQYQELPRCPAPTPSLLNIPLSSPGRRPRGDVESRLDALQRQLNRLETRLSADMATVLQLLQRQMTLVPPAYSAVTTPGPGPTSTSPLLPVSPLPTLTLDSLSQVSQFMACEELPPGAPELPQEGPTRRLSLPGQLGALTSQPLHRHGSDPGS
row,SMILES,"activity increase over dofetilide control, less the hit threshold"
1,Clc1ccc(N=NN2CCOCC2)cc1,-8% (inactive)
2,N#CCCn1cc(/C=N/NC(=O)c2ccncc2)c(-c2ccc(F)cc2)n1,-2% (inactive)
3,Cc1ccc(C(=O)CC(=O)c2ccccc2C)c(O)c1,-3% (inactive)
4,S=c1[nH]c2ccc(Cl)cc2s1,91% (active)
5,O=C(CCN1C(=O)/C(=C\C=C\c2ccccc2)SC1=S)Nc1cccc(C(=O)O)c1,93% (active)
6,O=C(NC(=S)N1CCCC1)c1ccc(Cl)cc1,0% (inactive)
7,CN(C(=O)CSc1ncnc2sc(-c3ccccc3)cc12)C1CCS(=O)(=O)C1 (stereo not drawn),82% (active)
8,CCOC(=O)C1=NN(C(=O)c2ccc(C)cc2)C(O)(c2ccc(Cl)cc2)C1 (stereo not drawn),100% (active)
9,O=C1C=C(NCCN2CCOCC2)C(=O)c2cnccc21,-3% (inactive)
10,CCC1=C(OC(=O)N(CC)CC)N2C(=O)OC(=NCC3CC3)[C@]2(C)[C@H]2C1=CC[C@H]1C(=O)N(C)C(=O)[C@H]12,-1% (inactive)
11,Cc1ccc(C(=O)c2ccccc2C(=O)O)c(O)c1,-6% (inactive)
12,Cc1ccc(NC2=CC(=O)OC(C)C2)cc1 (stereo not drawn),-4% (inactive)
13,COc1ccc(NC(=O)C(=O)NNC(=O)C(C)Oc2ccc(Cl)cc2Cl)cc1 (stereo not drawn),59% (active)
14,O=C(CCNC(=O)C1CCN(S(=O)(=O)c2ccc(F)cc2)CC1)NCc1ccc(Cl)cc1,-16% (inactive)
15,CCC[C@H]1COCCS(=O)(=O)N1Cc1ccc(Br)cc1,-4% (inactive)
16,Cn1c(=O)cc(-c2ccccc2)c2ccccc21,-28% (inactive)
17,NC(=O)Cn1nnc(-c2ccc(CN3CCCCC3)cc2)n1,-23% (inactive)
18,Cc1cccc(NC(=O)CN2C(=O)S/C(=C\c3ccc(-c4cccc(C(=O)O)c4C)o3)C2=O)c1,71% (active)
19,O=C(O)c1cc(N/N=C/c2ccc(-c3ccccc3)cc2)ccc1Cl,-16% (inactive)
20,Nc1ccc(NC(=O)Nc2ccc(N)cc2)cc1,-3% (inactive)
21,Cc1cccc(-n2c(=S)[nH]c3sc4c(c3c2=O)CCc2ccccc2-4)c1,-6% (inactive)
22,O=C1C2CC=CCC2C(=O)N1c1ccc(Cc2ccncc2)cc1 (stereo not drawn),3% (active)
23,CCOC(=O)Cc1csc(NC(=S)NC(=O)c2ccc(C)cc2)n1,-18% (inactive)
24,Cc1ccc(OCC(=O)NC(=S)Nc2ccc(Br)cn2)cc1,13% (active)
25,COc1ccc(-n2nc(C(=O)NCC(=O)NCc3ccc(F)cc3)c3ccccc3c2=O)cc1OC,-13% (inactive)
26,O=C(NCC1CCCO1)c1ccc2c(=O)n(Cc3ccco3)c(SCC(=O)N3CCCC3)nc2c1 (stereo not drawn),0% (inactive)

row,SMILES,"activity increase over dofetilide control, less the hit threshold"
1,CCC(C)NC(=O)Cn1nc(C(F)(F)F)c2c1CCCC2 (stereo not drawn),-7% (inactive)
2,COc1ccc(/C(C)=N/Nc2ccc(C(=O)O)cc2)c(OC)c1,-12% (inactive)
3,CCOC(=O)c1sc2nc(C)nc(SCC(=O)N(C)C3CCS(=O)(=O)C3)c2c1C (stereo not drawn),-6% (inactive)
4,COc1ccc(N2CCN(C(=S)NC(=O)c3cccs3)CC2)c([N+](=O)[O-])c1,1% (active)
5,CC(C)CNC(=S)NC(=O)c1ccc(Cl)cc1,19% (active)
6,O=C(Cn1cnc2ccccc21)c1ccccc1,-5% (inactive)
7,Cc1nc2cc3sc(C)nc3cc2s1,-8% (inactive)
8,CC(C)=CC(=O)OCC(=O)Nc1ccc(SC(F)F)cc1,-16% (inactive)
9,O=C(NC(=S)Nc1ccccc1N1CCCC1)c1ccc([N+](=O)[O-])cc1,4% (active)
10,O=C(O)Cn1cc(CN2CCOCC2)c2ccccc21,-22% (inactive)
11,COc1ccccc1NC(=O)C1CCCN1C(=O)Nc1ccc(F)cc1 (stereo not drawn),-14% (inactive)
12,Nc1cc(=O)[nH]c(SCC(=O)N2CCCCC2)n1,-10% (inactive)
13,COCCOC(=O)C1=C(C)Nc2ncnn2C1c1ccc(F)cc1 (stereo not drawn),-26% (inactive)
14,S=c1[nH]nc(Nc2ccc(Cl)cc2)s1,-3% (inactive)
15,COc1ccc(CC(=O)Nc2ccc(-c3noc(-c4ccccc4OC)n3)cc2)cc1,-18% (inactive)
16,CCCCCOCC1CC(C/C(C)=N/Nc2nc(-c3ccccc3)cs2)C(=O)O1 (stereo not drawn),-5% (inactive)
17,O=C(NC(=S)N1CCCc2ccccc21)c1ccc([N+](=O)[O-])cc1,11% (active)
18,O=C(NC(=S)N1CCc2ccccc21)c1ccccc1Br,92% (active)
19,N#Cc1c(NC(=O)c2cc(-n3cnnc3)ccc2Cl)sc2c1CCCC2,5% (active)
20,Cc1ccc2[nH]c3c(c2c1)CNCC3,-15% (inactive)
21,CC1(OC(=O)c2ccc(Cl)nc2)C(=O)C=C2C=C(c3ccc(C#N)cc3)OC=C2C1=O (stereo not drawn),-3% (inactive)
22,CCCc1nc(SCC(=O)Nc2cc(C)on2)c2ccccc2n1,-10% (inactive)
23,c1ccc2c(c1)c1ccccc1n1c(-c3ccc4c(c3)OCO4)nnc21,1% (active)
24,O=C(O)Cc1ccc(NC(=O)C2CC=CCC2C(=O)O)cc1 (stereo not drawn),-14% (inactive)
25,O=[N+]([O-])c1cccnc1Sc1n[nH]c(-c2ccc(Cl)cc2)n1,-14% (inactive)
26,CC1=Nc2ccc(C)cc2/C1=C/c1c(N)n2c(S(=O)(=O)C(C)C)nsc2nc1=O,-5% (inactive)

row,SMILES,"activity increase over dofetilide control, less the hit threshold"
1,Cc1ccc(C(C)NC(=S)NC2CCCCC2)cc1C (stereo not drawn),-6% (inactive)
2,CNC(=O)c1[nH]cnc1C(=O)Nc1ccccn1,-18% (inactive)
3,Cc1ccccc1CC(=O)NC1CCN(Cc2ccccc2)CC1,-1% (inactive)
4,O=C(NC(=S)NCCc1ccccc1)c1cccc(Cl)c1,4% (active)
5,COc1ccc(N2CCN(CC(O)COc3ccc(F)cc3)CC2)cc1 (stereo not drawn),-8% (inactive)
6,CC(C)c1nc2sc3c(=S)nc[nH]c3c2c2c1CCC2,52% (active)
7,Cc1cc(C)n(-c2nc(NCCCN(C)C)c3c4c(sc3n2)CCCC4)n1,-10% (inactive)
8,COc1cccc(NC(=O)CSCc2n[nH]c(=O)[nH]2)c1,-20% (inactive)
9,COc1ccc(C(=O)CC(=O)C(=O)Nc2ccc(Cl)cc2)cc1,9% (active)
10,c1cnc2c(Oc3ncnc4sccc34)cccc2c1,-11% (inactive)
11,COc1ccc(NC(=O)C(=O)NNC(=O)COc2ccc(OC)cc2)cc1,-12% (inactive)
12,c1ccc(-c2ccnc3nc(N4CCN(c5ccccc5)CC4)nn23)cc1,-35% (inactive)
13,C/C(Cl)=C\Cn1c(O)c(N=NC(N)=S)c2cc(Br)ccc21,49% (active)
14,Cc1ccc(C(=O)Sc2cccccc2=O)cc1,8% (active)
15,O=C1NC2(CCCCCC2)C(=O)N1Cc1ccccc1,-2% (inactive)
16,O=C(COc1ccccc1[N+](=O)[O-])Nc1cc(Cl)ccc1C(=O)O,-10% (inactive)
17,S=c1[nH]c2ccccc2c2ccccc12,-3% (inactive)
18,Cc1ccc(N=Cc2cc(Br)cc(Cl)c2O)cc1,-10% (inactive)
19,CCOC(=O)c1cc2c(nc1NC(=S)NCc1ccccc1)CCCC2,-1% (inactive)
20,Cc1nc2scc(C)n2c(=O)c1S(=O)(=O)Nc1ccc(N2CCOCC2)cc1,-7% (inactive)
21,O=C(COc1ccc2ccccc2c1Br)Nc1cccnc1,31% (active)
22,COc1ccc(NC(=O)c2cn(-c3ccccc3)nc2-c2ccncc2)cc1,40% (active)
23,O=C(O)CSc1nc2ccccc2nc1Cc1ccccc1F,5% (active)
24,C[n+]1ccccc1/C=C/c1c(F)cccc1F,-2% (inactive)
25,O=C(/C=C/Nc1ccc(F)cc1)c1ccco1,-22% (inactive)
26,COC(=O)c1ccc(NC(=S)NC(=O)c2cc(-c3ccccc3)nc3ccccc23)cc1,11% (active)

row,SMILES,"activity increase over dofetilide control, less the hit threshold"
1,O=C(O)c1ccc2c3n(nc2c1)-c1ccc(Cl)cc1CO3,-7% (inactive)
2,O=C(CCc1ccccc1)NC(=S)Nc1cc(C(F)(F)F)ccc1N1CCOCC1,-14% (inactive)
3,CCc1ccc2nc(NC(=O)c3cc(C)on3)sc2c1,10% (active)
4,Cc1cc(C)cc(NC(=O)CSc2nnc(CN3CCOCC3)n2C)c1,-13% (inactive)
5,O=C(O)CSCc1c(F)cccc1Cl,-7% (inactive)
6,COC(=O)CCn1[nH]c(=O)c2ccccc2c1=O,-2% (inactive)
7,CCOC(=O)c1c(NS(C)(=O)=O)sc2c1CCC(C)C2 (stereo not drawn),21% (active)
8,O=C(CC1CCCC1)Nc1ccc2c(c1)CCC2,-5% (inactive)
9,Cc1oc(-c2cccs2)nc1CN1CCC(C(=O)N2CCCC2)CC1,-11% (inactive)
10,S=c1nc(Cc2ccccc2)[nH]c2ccccc12,78% (active)
11,CC1CCN(C(=O)CSc2nnc(CNC(=O)c3ccco3)o2)CC1,-15% (inactive)
12,CCOC(=O)C(=CNc1cc(C)ccc1[N+](=O)[O-])C(=O)OCC,-17% (inactive)
13,COC(=O)CC1C(=O)NCCN1C(=S)NC(=O)c1sc2ccccc2c1Cl (stereo not drawn),-1% (inactive)
14,COc1ccccc1-n1cnc2sc(C)c(C)c2c1=O,-6% (inactive)
15,O=c1c2cccnc2[nH]c(=S)n1CCC1=CCCCC1,-3% (inactive)
16,Cc1ccc(/C=C/C(=O)c2ccccc(=O)c2O)cc1C,8% (active)
17,COc1ccc(C(=O)NC(=S)N(C)C2CCCCC2)cc1,-2% (inactive)
18,O=C(O)c1ccccc1P(=O)(c1ccccc1)c1ccccc1,-20% (inactive)
19,O=C(CSc1cn(CC(=O)N2CCCC2)c2ccccc12)NCC1CCCO1 (stereo not drawn),-28% (inactive)
20,C=CCNC(=S)Nc1sc2c(c1C(=O)OCC)CC(C(C)C)OC2 (stereo not drawn),-4% (inactive)
21,CC1Cc2ccccc2N1C(=S)NC(=O)C1(C)CC1(Cl)Cl (stereo not drawn),42% (active)
22,COc1ccccc1CNC(=O)COC(=O)c1ccccn1,-13% (inactive)
23,COc1ccc(/C=C/C(=O)Nc2ccccc2C(=O)O)cc1OC,18% (active)
24,Cc1ccc(C(=O)NC2CCC(C)CC2)o1 (stereo not drawn),-23% (inactive)
25,O=C(Nc1ccc(Cl)c(-c2nc3ccccc3[nH]2)c1)c1cccnc1,-43% (inactive)
